# Screening results deposited in PubChem BioAssay by National Center for Advancing Translational Sciences (NCATS).
# Most compounds without a hit are left out; they make up all but 4.7% or so of the library.
# TRHR enhancer: allosterically enhances the human TRH receptor; enhancement, % at 2 µM; TRHR cells, fluo-8 calcium fluorescence, EC20 TRH enhancement; AID 493056; P34981; 360,000 compounds, 0.66% hits; in the data active = enhancement above about 30%; note: 0% is about no effect
#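 TRHR-expressing cells loaded with fluo-8 calcium dye were read kinetically (ex 480/em 530) during compound addition, then stimulated with an EC20 of TRH (10 nM final). Enhancement of the Gq-mediated intracellular calcium response was scored.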
# D1 potentiator: enhances dopamine response at the human D1 receptor; HEK293 TREx D1 cells, calcium flux, dopamine EC20 potentiation; potentiation, % at 10 µM; 360,000 compounds, 0.036% hits; AID 504651; in the data active = potentiation above about 30%; note: 0% is about no effect
# Target sequence (P21728 whole entry, looked up): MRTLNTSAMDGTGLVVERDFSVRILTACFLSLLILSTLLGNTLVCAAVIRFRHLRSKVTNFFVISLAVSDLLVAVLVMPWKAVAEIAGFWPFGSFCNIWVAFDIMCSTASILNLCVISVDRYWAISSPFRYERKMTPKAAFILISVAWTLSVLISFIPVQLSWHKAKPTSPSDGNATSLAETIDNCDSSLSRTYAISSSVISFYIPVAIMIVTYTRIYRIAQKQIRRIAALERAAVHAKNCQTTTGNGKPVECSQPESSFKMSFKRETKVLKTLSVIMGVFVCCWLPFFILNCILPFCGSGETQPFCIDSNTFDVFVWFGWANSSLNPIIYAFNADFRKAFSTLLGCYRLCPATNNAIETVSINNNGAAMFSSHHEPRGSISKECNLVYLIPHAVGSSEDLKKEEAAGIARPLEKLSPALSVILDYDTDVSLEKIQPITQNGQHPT
# D1 antagonist: human D1 dopamine receptor antagonism | P21728 | HEK293 TREx D1 cells, calcium flux, dopamine EC80; active compounds read low | activity change, negative = inhibition, % at 10 µM | 360,000 compounds, 3.2% hits | AID 504652; in the data active = activity change below about -30%; note: % is set by controls: 0 for no effect and ±100 for the full control effect
#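 Antagonism measured as reduced calcium response to an EC80 dopamine addition following 180 s compound pre-read; cells were inducible HEK293 Trex D1 plated overnight at 30 C, read kinetically at 1 cycle/sec.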
# TRHR ag: TRH receptor (human) agonism; P34981; TRHR cells, calcium flux fluo-8, FDSS agonist mode; activation, % at 2 µM; 360,000 compounds, 0.18% hits; AID 493084; note: 0% is about no effect
#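 Agonist-mode FDSS calcium read (Ex 480/Em 530, 1 s cycles) in 1536-well TRHR cells with fluo-8 dye, after 10-cycle baseline and 23 nL compound addition; TRH at EC20 (10 nM final) added afterwards for the enhancer phase.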
# D1 ag: activates the human D1 dopamine receptor; P21728; HEK293 T-REx D1 cells, calcium flux, agonist mode; activation, % at 2 µM; 360,000 compounds, 1% hits; note: 0% is about no effect
#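 Tetracycline-induced HEK293 TREx D1 cells, force-coupled to calcium signalling, were dye-loaded with a no-wash calcium kit. Compound was pin-added after a 10 s baseline. Fluorescence was read kinetically at 1 cycle/s for 180 s, with calcium rises flagged as agonism.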
# Numbers without * were called inactive; . = no result given; ! = not confirmed by another sample. Cut-off read from the data, not from the text of the source, unless noted: active = activation above about 30%; inactive = the rest.
SMILES,TRHR enhancer,D1 potentiator,D1 antagonist,TRHR ag,D1 ag
O=C(O)CCc1ccc(-c2ccc(F)cc2)n1NC(=O)c1ccco1,5,-4,-88*,1,1
CCN1CCN(c2cc(C)c3cc(NC(=O)c4cccnc4Cl)ccc3n2)CC1,-7,1,-11,0,0
Fc1cccc(Cl)c1Cn1nnc(-c2ccc(N3CCOCC3)cc2)n1,4,-2,-36*,-1,6
COc1cccc(/C=N/NC(=O)c2[nH]c(C)c(C(=O)N/N=C/c3cccc(OC)c3)c2C)c1,-1,-13,-41*,1,2
O=C(Cn1ncc(Cl)c(Cl)c1=O)NC1CCCCC1,-3,-11,-37*,0,2
N=C1/C(=C\c2ccc(-c3cccc(Cl)c3)o2)C(=O)N=C2SC=C(c3ccccc3)N12,2,5,5,1,0
Brc1ccc(C2=NC(Cc3ccccc3)CO2)cc1 (configuration not stated),-1,-3,18,0,-1
COC(=O)[C@@H]1C[C@@]2(O)[C@@H](O)[C@@H](O)[C@@H](O)C[C@H]2N1CC1CCCCC1,7,0,-56*,0,13
Cc1c(C(=O)N2CCC(C)CC2)sc2ncnc(N3CCN(c4ccccc4)CC3)c12,-4,-2,3,0,1
Cc1ccc(NS(=O)(=O)c2ccc(C(=O)NCc3ccccn3)cc2)cc1,-1,-8,-30,6,40*
COc1ccc(OC)c(S(=O)(=O)Nc2cccc(-c3ccc(N4CCCCC4)nn3)c2)c1,-2,2,-6,-1,3
O=C(Cc1ccccc1)Nc1cccc(-c2cn3cccnc3n2)c1,-1,-2,19,0,0
CCc1cccc(NC(=O)CCS(=O)(=O)c2ccc3c(c2)NC(=O)CO3)c1,-1,0,7,1,1
CC(=O)Nc1c2c(nn1-c1cccc(Cl)c1)CS(=O)(=O)C2,2,-3,-10,0,6
CC1CCC(NC(=O)CN(C)S(=O)(=O)c2ccc3c(c2)CCC(=O)N3)CC1 (configuration not stated),2,-2,-31*,0,3
CC(C)(C)CN1C(=O)C(=O)NC[C@@H]1Cc1ccc(O)cc1,4,5,2,0,5
Cc1ccc(-n2ncc(C(=O)N3CCN(c4cccc(C)c4)C(C)C3)c2C2CCN(C(=O)OC(C)(C)C)CC2)cc1 (configuration not stated),8,0,-21,-1,-1
Cc1cc2c(c(=O)n1Cc1cccnc1)C(c1ccccc1)C(C#N)=C(N)O2 (configuration not stated),2,-5,-14,1,1
COc1cc(/C=c2\sc3nc(-c4ccncc4)nn3c2=O)ccc1OC(C)=O,-3,-3,-5,1,3
Cc1cc(C(=O)NNC(=S)NCc2ccccc2)cs1,1,2,3,0,1
O=C(NCc1cccc(F)c1)c1ccccc1NC(=O)c1nsc2ccccc12,1,1,6,0,4
CSc1ccccc1NC(=O)Nc1ccc(F)c(Cl)c1,-5,-4,-32*,0,9
CCN1C(=O)/C(=C/C=C2/CCCN2C)OC1=S,-4,-4,-9,14,30*
CCOc1ccc2nc(C)cc(C(=O)O)c2c1,0,-3,23,1,2
CCn1ccc2cc(S(=O)(=O)N3CCC(C(=O)NCCc4ccc(SC)cc4)CC3)ccc21,0,-2,9,0,3
SMILES,TRHR enhancer,D1 potentiator,D1 antagonist,TRHR ag,D1 ag
CCOC(=O)N1CCN(C(=O)CNS(=O)(=O)c2c(C)cc(C)cc2C)CC1,33*,6,13,0,5
CCOC(=O)CSc1nc2c(cnn2-c2ccc(F)cc2)c(=O)[nH]1,1,5,7,-1,3
Cc1nn(C)c(Cl)c1NC(=O)OCc1ccc(F)cc1,8,-10,-61*,-1,27
CS(=O)(=O)N1CCc2cc(C(=O)N3CCN(c4ccccc4)CC3)ccc21,-6,-3,-65*!,-1,-1
COc1ccc(S(=O)(=O)N2CCN(c3ccccc3)CC2)cc1-c1noc(C)n1,-3,1,-8,1,1
O=C(CS(=O)(=O)Cc1ccccc1)N1CCN(Cc2ccc3c(c2)OCO3)CC1,1,-1,-37*,0,5
COc1cccc(N2CCc3c(C)nc4ccc(Cl)cc4c32)c1,8,-11,3,-1,0
O=C(c1ccc(CSc2nc3ccncc3n2Cc2ccc(F)cc2)cc1)N1CCCCCC1,-5,-4,-5,0,-1
Cc1ccc2cc(C#N)c(SCC(=O)NCC3CCCO3)nc2c1 (configuration not stated),-5,-5,-2,-1,0
CCOc1cc(CNCC(C)C)cc(Cl)c1OCc1ccccc1,-4,18,9,0,47*
CCCc1cc(=O)[nH]c2nnc(SCC(=O)Nc3ccc(OC)cc3)n12,6,-1,.,-1,2
Cc1csc(NC(=O)CSc2ncnc3c2cnn3-c2ccccc2Cl)n1,-4,-13,-31*,0,7
CCOc1ccc(C2C(C#N)=C(N)SC(N)=C2C#N)cc1OC,1,-2,-11,16,40*
CN1CCN(c2ccc(S(=O)(=O)N3CCCCC3)cc2NC(=O)Cc2ccc(Cl)cc2)CC1,-13,5,-14,12,91*
CN(C)c1nc(OCCOC(=O)c2ccccc2)nc(N(C)C)n1,-1,-1,0,2,31*
COc1ccccc1N/C(N)=N/c1nc(CSc2nc3ccccc3s2)cc(=O)[nH]1,9,4,-31*,1,5
N#Cc1ccccc1S(=O)(=O)N1CCN(C(=O)Cc2coc3cc(O)ccc23)CC1,-1,-7,-43*,0,1
Cc1c(C(=O)NCc2ccc(F)cc2)oc2ccc(S(=O)(=O)N3CCCCC3)cc12,2,1,13,0,1
Cc1[nH]c(=S)c(C#N)c(C)c1CC(=O)c1ccc(Br)cc1,6,3,5,0,4
CC(C)Oc1ccc(C(=O)N(Cc2ccc(N(C)C)cc2)Cc2ccco2)cc1,5,0,-6,-1,1
CCOC(=O)c1c(C)[nH]c(C)c1C(=O)COC(=O)/C=C/c1ccc(OC(F)F)cc1,1,33*,3,0,2
CCOc1ccc(C(=O)NCc2nc3cccnc3n2Cc2ccc(F)cc2)cc1OCC,-3,-1,22,-1,0
CC(C)(C)CC(C)(C)NC(=O)Nc1cccc([N+](=O)[O-])c1,-9,-8,-41*,0,18
CCOc1cc(C(=O)Nc2ccc3nc(N4CCN(C)CC4)cc(C)c3c2)cc(OCC)c1OCC,3,0,-34*,0,0
O=C(Oc1ccc(Cl)cc1)c1ccc(COC(=O)c2cnccn2)cc1,-3,7,-31*,0,7
